In the library only some 7% were active in any assay of this set; here they are far more common.
GRIN3A LBD mod – NR3A (human) ligand-binding domain modulation; Tm shift relative to glycine control, % at 25 µM; 2.5% of 340,000 active; NR3A LBD differential scanning fluorimetry, Tm shift; 0% = protein alone, 100% = glycine-bound protein;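 active means melting temperature shift of at least 10% of the positive control shift, at one fixed dose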
ADAM17 inh – inhibitors of human ADAM17. P78536. recombinant ADAM17, EDANS/DABCYL FRET peptide cleavage. inhibition, % at 6.95 µM. 0.83% of 370,000 active;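 active means inhibition above the mean of compounds lying between control limits plus 3 SD, set per campaign, cut at about 8.5% in these data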
rCAG RNA binder – molecules binding r(CAG) RNA repeats; r(CAG) RNA repeat, TO-PRO-1 dye displacement fluorescence; inhibition, % at 3 µM; 1.3% of 370,000 active;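 active means inhibition above the plate cutoff, the mean of all test compounds on that plate plus 3 SD, cut at about 35% in these data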;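 further: higher means more dye released from RNA so lower well fluorescence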
ADAM10 inh – ADAM10 inhibition, QFRET primary screen. O14672. recombinant ADAM10, EDANS/DABCYL FRET peptide cleavage, 3 h. inhibition, % at 7 µM. 0.62% of 370,000 active;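 active means inhibition above a per-campaign cutoff equal to the mean of compounds falling between control-based bounds plus 3 SD, cut at about 20% in these data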
KLK7 zymogen act – proKLK7 (human) activation, primary screen; P49862; purified proKLK7, EDANS-DABCYL substrate fluorescence; 100% is mature enzyme control, 0% vehicle; activation, % at 7 µM; 0.9% of 370,000 active;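 active means activation above the mean of all tested compounds plus 3 SD, computed per campaign excluding outliers beyond control limits, cut at about 13% in these data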
AHR act – activates the human aryl hydrocarbon receptor | activation, % at 5 µM | AID 2796 | P35869 | AHR-responsive luciferase reporter cells, luminescence | 2.5% of 320,000 active; in the data active means activation above about 47%
Target sequence (P35869 whole entry, looked up): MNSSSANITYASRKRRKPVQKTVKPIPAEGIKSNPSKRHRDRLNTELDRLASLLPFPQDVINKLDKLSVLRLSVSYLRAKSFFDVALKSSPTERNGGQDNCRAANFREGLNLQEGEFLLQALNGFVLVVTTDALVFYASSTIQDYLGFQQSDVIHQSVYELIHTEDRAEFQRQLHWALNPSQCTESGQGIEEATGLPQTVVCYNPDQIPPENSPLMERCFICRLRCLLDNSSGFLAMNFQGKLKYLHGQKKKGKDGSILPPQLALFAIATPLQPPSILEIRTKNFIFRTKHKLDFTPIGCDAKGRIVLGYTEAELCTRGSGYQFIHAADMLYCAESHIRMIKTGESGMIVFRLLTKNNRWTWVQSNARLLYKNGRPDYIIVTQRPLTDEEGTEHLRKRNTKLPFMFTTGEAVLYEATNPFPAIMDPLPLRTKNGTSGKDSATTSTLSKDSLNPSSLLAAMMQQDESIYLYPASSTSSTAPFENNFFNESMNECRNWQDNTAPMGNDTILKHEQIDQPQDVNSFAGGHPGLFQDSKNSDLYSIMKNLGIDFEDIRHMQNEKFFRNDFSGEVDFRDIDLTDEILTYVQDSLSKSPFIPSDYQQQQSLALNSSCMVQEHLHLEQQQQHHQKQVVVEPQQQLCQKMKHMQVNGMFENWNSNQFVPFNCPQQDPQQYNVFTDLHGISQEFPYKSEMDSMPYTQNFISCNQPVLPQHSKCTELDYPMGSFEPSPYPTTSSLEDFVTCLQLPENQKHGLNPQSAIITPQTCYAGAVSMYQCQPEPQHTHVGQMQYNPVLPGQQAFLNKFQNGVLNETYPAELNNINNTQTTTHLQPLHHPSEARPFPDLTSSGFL
rCAG bind conf – r(CAG) RNA repeat binding, confirmation; shares compounds with rCAG RNA binder; TO-PRO-1 dye displacement fluorescence; inhibition, % at 3 µM; 70% of 4,300 active;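 active means inhibition above a per-plate cutoff, the mean inhibition of sample wells plus 3 SD, cut at about 35% in these data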;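 further: loss of TO-PRO-1 fluorescence as compound displaces dye from 1x1 AA loop RNA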
dCAG dye counter – DNA CAG dye complex inhibition counter-screen. shares compounds with rCAG RNA binder. d(CAG) DNA oligo TO-PRO-1 dye displacement, fluorescence. inhibition, % at 3 µM. 94% of 4,300 active;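 active means inhibition above its plate's cutoff, the mean test-well inhibition plus 3 SD, cut at about 4.8% in these data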;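 further: hits displace the dye from DNA and so lower well fluorescence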
DNA CAG DR – counter-screen for rCAG binders: inhibitors of DNA CAG TO-PRO-1 complex. shares compounds with rCAG RNA binder. DNA CAG/GTC duplex TO-PRO-1 dye displacement fluorescence. IC50, µM. 20% of 250 active; in the data active means IC50 below about 10 µM
Of the large screens only hits and unclear results are named; the others gave an inactive call (follow-up assays come after a bar, where shown).

Cc1ccc(C(=O)O)cc1NC(=S)NC(=O)c1ccc(-c2ccccc2)cc1	rCAG RNA binder 55 | rCAG bind conf 67 | dCAG dye counter 20
O=C(NC1CCN(Cc2ccccc2)CC1)c1ccccc1NS(=O)(=O)c1ccc(F)c(F)c1	rCAG RNA binder 36 (no result: AHR act) | rCAG bind conf inactive | dCAG dye counter inactive
CCCCN(C(=O)NC(=O)Nc1cc(C)ccc1C)S(C)(=O)=O	none
CCOc1ccc(-n2c(C)cc(/C=C3/C(=N)N4C(=NC3=O)SN=C4S(C)(=O)=O)c2C)cc1	none
O=C(CCl)Nc1ccc(C(=O)NCC2COc3ccccc3O2)cc1 (stereo not given)	none (no result: GRIN3A LBD mod, AHR act)
COc1cc(/C=C2/SC(=NCc3ccccc3)N(Cc3ccccc3)C2=O)ccc1O	GRIN3A LBD mod 13, rCAG RNA binder 38 | rCAG bind conf 42 | dCAG dye counter 23
Cc1nc2nc(NCc3cccs3)nn2c(C)c1Cl	none
O=C1NC(c2ccc(Cl)c([N+](=O)[O-])c2)Nc2ccccc21 (stereo not given)	none
CNc1ccc(Br)cc(C(=O)/C=C/c2cccc(OC)c2OC)c1=O	rCAG RNA binder 35 | rCAG bind conf inactive | dCAG dye counter 11
COc1ccc(C(C(=O)NC(C)(C)C)N(C(=O)CCC(=O)Nc2cc(C)on2)c2c(C)cccc2C)cc1 (stereo not given)	none
Cn1c(NC(=O)c2ccccc2)nc(Cc2ccccc2)c1-c1ccccc1	none (no result: GRIN3A LBD mod, AHR act)
NS(=O)(=O)c1ccc(CNC(=O)c2ccc(Cl)c(S(=O)(=O)NCc3ccccc3)c2)cc1	none
Cc1cc(C)cc(NCc2cc(=O)oc3cc(C)c(O)cc23)c1	none
COCCNC(=O)c1cc2c(=O)n3cccc(C)c3nc2n1C	none
Cc1oc2cc3oc(=O)c(CCC(=O)N4C[C@H]5C[C@@H](C4)c4cccc(=O)n4C5)c(C)c3cc2c1C	none
CCOP(=O)(OCC)c1ccc2c(c1)C(=O)c1ccccc1-2	none (no result: GRIN3A LBD mod, rCAG RNA binder, KLK7 zymogen act, AHR act)
CCOc1ccccc1-n1c(SCC(=O)Nc2ccccc2C(=O)O)nc2ccccc2c1=O	rCAG RNA binder 35.5 | rCAG bind conf inactive | dCAG dye counter 7.8
N=C1/C(=C\c2ccc(OC(=O)c3ccco3)cc2)C(=O)N=C2SC(N3CCCCC3)=NN12	rCAG RNA binder 40 | rCAG bind conf inactive | dCAG dye counter 11
CCOC(=O)c1c(CC(C)C)csc1NC(=O)COC(=O)C1=NNC(=O)CC1	none
Cc1ccc(NC(=O)c2ccco2)c(NC(=O)c2ccccc2C)c1	none
O=C(N[C@H](C(=O)N1CCC[C@H]1C(=O)NC1CCCC1)C1CCCCC1)c1ccco1	none (no result: GRIN3A LBD mod, AHR act)
NC(COCc1ccccc1)c1csc(NC(=O)Nc2cccc(Cl)c2)n1 (stereo not given)	rCAG RNA binder 47.9 (no result: GRIN3A LBD mod, AHR act) | rCAG bind conf inactive | dCAG dye counter 5.5
O=C(O)CSc1nc(-c2ccc(Cl)cc2)nc2c1oc1ccccc12	rCAG RNA binder 41.5 | rCAG bind conf 82.0 | dCAG dye counter 62.1
CSc1ccc(CN(C)C(=O)c2ccc(S(=O)(=O)Nc3c(C)n(C)n(-c4ccccc4)c3=O)cc2)cc1	none (no result: AHR act)
Cc1ccc(S(=O)(=O)N2[C@@H](c3ccc(C(C)(C)C)cc3)C(C(=O)O)=CC[C@H]2c2ccc(Cl)c(Cl)c2)cc1	rCAG RNA binder 68 | rCAG bind conf 49 | dCAG dye counter 24
Cc1cc(NC(=O)c2c(-c3c(Cl)cccc3Cl)noc2C)n(C)n1	none
O=C(/C=C/c1ccco1)c1cccnc1	rCAG RNA binder 36 | rCAG bind conf inactive | dCAG dye counter 5.2
Cc1ccc(-c2csc(NC(=O)CSc3nc(C)cc(=O)[nH]3)n2)cc1	rCAG RNA binder 55.7 | rCAG bind conf 54.5 | dCAG dye counter 19.3
Cn1cc(/C=C/c2cc[n+](C)cc2)c2cc(F)ccc21	none (no result: ADAM17 inh, rCAG RNA binder, ADAM10 inh, KLK7 zymogen act)
CCOC(=O)C1=C(C)NC(SCc2cc(=O)[nH][nH]2)=C(C#N)C1c1cccs1 (stereo not given)	rCAG RNA binder 58.7 | rCAG bind conf 39.1 | dCAG dye counter 17.2
O=C1NC(c2cc(Cl)cc([N+](=O)[O-])c2O)Nc2ccccc21 (stereo not given)	GRIN3A LBD mod 13.9, rCAG RNA binder 34.6 | rCAG bind conf 79.7 | dCAG dye counter 45.5
CC(OC(=O)C1=Cc2ccccc2OC1)C(=O)NCC1CCCO1 (stereo not given)	rCAG RNA binder 71.2 (no result: AHR act) | rCAG bind conf 78.1 | dCAG dye counter 44.0
CS/C(Nc1cc(Cl)ccc1Cl)=C(/C#N)C(=O)c1ccco1	rCAG RNA binder 47.4 | rCAG bind conf inactive | dCAG dye counter 5.7
O=C(O)c1ccccc1NS(=O)(=O)c1ccc2c3c(cccc13)C(=O)N2	none
CCOc1ccccc1C(=O)N/N=C/c1c[nH]c2ccccc12	none
CCOC(=O)c1ccc(-c2ccc(/C=N/NC(=O)c3cncc(Br)c3)o2)cc1	none
O=C(Nc1cc(-c2ccccc2)sc1C(=O)O)c1cccc(F)c1	rCAG RNA binder 72.9 (no result: AHR act) | rCAG bind conf 69.7 | dCAG dye counter 32.7 | DNA CAG DR 3.96
S=c1[nH]nc(-c2ccco2)n1/N=C/C(Cl)=C/c1ccccc1	rCAG RNA binder 57.9 | rCAG bind conf 51.7 | dCAG dye counter 18.5
Cn1c(SCC(=O)NNC(=O)c2ccccc2Br)nnc1C(F)(F)F	none
Cc1noc(NS(=O)(=O)c2ccc(NC(=O)CCCOc3ccc(Cl)cc3Cl)cc2)c1C	rCAG RNA binder 87 | rCAG bind conf 73 | dCAG dye counter 38
O[C@H](COc1cccc(F)c1)CN1CCC(C(O)(c2ccccc2)c2ccccc2)CC1	none (no result: GRIN3A LBD mod, AHR act)
O=C(O)/C=C/c1cn(-c2ccccc2)nc1-c1cc2ccccc2o1	rCAG RNA binder 67 | rCAG bind conf 73 | dCAG dye counter 26 | DNA CAG DR inactive
O=C(Nc1ccc(Cl)cc1)c1cc2c(cc1O)[nH]c1ccccc12	GRIN3A LBD mod 32, rCAG RNA binder 91 | rCAG bind conf 85 | dCAG dye counter 53

Screening data as filed in PubChem BioAssay.
